DRD3 agonist: agonists of human D3 dopamine receptor; P35462; D3R DiscoveRx beta-arrestin cells, luminescence, 90 min; max activation, %; actives 0.58% (n = 410,000); AID 652048; in the data active means max activation above about 30%; further: 0% is about no effect
Target sequence (P35462 whole entry, looked up): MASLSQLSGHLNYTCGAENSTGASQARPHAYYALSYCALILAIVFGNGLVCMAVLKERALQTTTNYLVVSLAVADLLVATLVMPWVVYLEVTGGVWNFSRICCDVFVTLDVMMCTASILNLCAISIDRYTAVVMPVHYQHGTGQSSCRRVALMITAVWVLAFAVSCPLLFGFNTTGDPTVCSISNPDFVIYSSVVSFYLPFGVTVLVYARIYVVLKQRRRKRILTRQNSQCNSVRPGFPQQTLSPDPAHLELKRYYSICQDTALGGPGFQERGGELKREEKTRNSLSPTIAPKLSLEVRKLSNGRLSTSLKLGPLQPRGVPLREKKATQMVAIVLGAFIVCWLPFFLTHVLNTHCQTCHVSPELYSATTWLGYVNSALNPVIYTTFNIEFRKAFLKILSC
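Agonist mode: compounds and dopamine controls were applied to plated cells for 90 min at 37 degrees C after an overnight attachment at 1500 cells/well. Luminescent read-out followed 30 - 60 minutes at room temperature with DiscoveRx detection reagent.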
DRD3 antagonist: D3 dopamine receptor (human) antagonism. P35462. D3R cells, DiscoveRx beta-arrestin luminescence, antagonist mode; stronger effect = lower value. max response, negative = inhibition, %. actives 2.5% (n = 360,000); in the data active means max response below about -50%; inconclusive means no clear call, values can overlap the other calls; further: on the % scale 0 is the no-effect control and ±100 the full control effect
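Cells expressing the human receptor were seeded at 1500 cells/well, incubated overnight at 37 degrees C in 5% CO2, then exposed to library compounds with dopamine controls for 90 minutes at 37 degrees C before luminescent detection.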
Integrin act MD: activates integrin-mediated alleviation for muscular dystrophy; alpha7betagal myoblasts, beta-gal FDG fluorescence, 48 h; Potency, µM (titrated, usually from 38.3 µM), for the others: at the highest dose activation, actives largely listed as activators; actives 0.064% (n = 350,000); active means well fitted activation curve with a large enough effect; inconclusive means small, poorly fitted or top-dose-only effect; inactive means no such curve, though single readings can be large or run the other way;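 further: potency means the concentration at half of the fitted maximal effect; 100% = response of the positive control SU9516; nearly all actives have a fitted effect of over 60% in size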
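alpha7betagal+/- myoblasts (passage 13, 250/well) treated 48 h at 37C with compounds at 1:260 dilution of DMSO stock. Lysed, then beta-galactosidase activity read as FDG fluorescence (ex 480/em 540) after 30 min, with pre-read for autofluorescence.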
* = called active by the depositor; ? = inconclusive; · = not tested or not shown; [ ] = remark or other dose. Hits are enriched below; roughly 2.9% of the tested compounds scored in any of these assays.

SMILES | DRD3 agonist | DRD3 antagonist | Integrin act MD
CCc1nnc(NS(=O)(=O)c2ccc(NC(=O)c3cccc(Cl)c3)cc2)s1 | -18.0 | -68.3* | 12.6%
CC(C)N=C(Nc1ccc(Cl)cc1)c1cccnc1 | 1.3 | 12.8 | 11.5%
S=C(Nc1ccc(Cl)cc1)N1CCN(C2CCCCC2)CC1 | -15.7 | ? | 15.4%
O=[N+]([O-])c1cc(O)c2ncccc2c1 | -16.4 | -58.3* | -56.4%
CN=c1scc(-c2ccc(OC)cc2)n1/N=C(\C)c1cccnc1 | 34.9* | 27.1 | 5.01µM*
C=CCN(C)CC/C=C1\c2ccccc2CSc2ccccc21 | -5.8 | -73.4* | -1.4%
O=C(c1cccc(S(=O)(=O)N2CCOCC2)c1)N1CCN(C/C=C/c2ccccc2)CC1 | 30.7* | -0.3 | -20.5%
CCC(C)NCCOc1ccc(C(C)(C)c2ccccc2)cc1 (centres undefined) | -16.2 | ? | -75.1%
CCOC(=O)c1ccccc1NC(=O)CSc1nc2ccncc2[nH]1 | -4.7 | -21.2 | 13.2%
O=C(NC1CCCC1)C(c1cccs1)N(C(=O)c1csnn1)c1ccccc1F (centres undefined) | -4.4 | -6.3 | -6.2%
Cc1ccc(/C=N/NC(=O)c2c[nH]c3ccccc23)s1 | -15.5 | -19.0 | 9.6%
COC(=O)c1ccsc1NC(=O)CCS(=O)(=O)c1ccccc1 | 1.7 | 10.1 | -38.1%
COc1ccc(CNC(=O)c2ccc(-n3cncn3)c3ccoc23)cc1OC | 9.7 | 0.0 | ·
COc1cc(CN2CCC(C(=O)N3CCN(c4ccccc4F)CC3)CC2)cc(OC)c1OC | -5.8 | -52.9* | -19.7%
O=C1C(=C2CCc3ccccc32)Cc2ccccc21 | -6.2 | 3.2 | 2.0%
CCCC[n+]1c2ccccc2cc2ccccc21 | 1.7 | -93.7* | -53.6%
COc1cc(Br)c(/C=C/c2ccc3cccc(O)c3n2)cc1OC | -5.3 | -8.3 | -32.5%
Cc1ccc(-c2nc3[nH]c(=O)cc(NC(=O)C(C)C)n3n2)cc1 | -6.1 | 16.9 | -4.1%
O=C(N/N=C/C(Cl)=C/c1ccc([N+](=O)[O-])cc1)C(=O)Nc1ccccc1C(=O)O | 0.7 | 0.5 | -19.7%
CCC(CC)C(=O)c1c[nH]c(C(=O)NCc2ccco2)c1 | -1.3 | -12.4 | 16.4%
CCN1CCN(CCc2nc3cc([N+](=O)[O-])ccc3n2C)CC1 | -5.8 | -15.5 | -7.7%
CN1C2CCC1/C(=C\c1ccccc1F)C(=O)/C2=C/c1ccccc1F | -7.6 | -53.6* | -37.6%
CCOC(=O)CCC(NC(=O)c1cncc(O)c1)C(=O)OCC (centres undefined) | -1.0 | -64.5* | 10.7%
Cc1ccc(NC(=O)CCN2CCN(C/C=C/c3ccccc3)CC2)cc1C | -8.8 | -6.9 | -27.5%
CCN(CC)S(=O)(=O)c1cc(NC(=O)Cc2ccc(S(=O)(=O)N3CCOCC3)s2)ccc1Cl | -10.1 | 21.1 | -39.4%
SMILES | DRD3 agonist | DRD3 antagonist | Integrin act MD
COc1ccc(OC)c(-c2csc(NC(=O)Cc3ccccc3F)n2)c1 | 5.0 | -7.7 | 2.4%
O=C1NCN(c2ccccc2)C12CCN(CCCC(c1ccc(F)cc1)c1ccc(F)cc1)CC2 | -84.9 | -103.8* | ·
CC(C)OCCCNC(=O)c1ccc(CN2CCc3ccccc3C2)cc1 | -20.1 | -66.6* | -12.7%
O=C(Cc1ccccc1)Nc1ccc(N2CCN(Cc3ccccc3F)CC2)cc1 | -2.7 | -51.5* | -17.5%[7.66 µM]
COc1ccc(C(=O)OCc2c(-c3ccccc3)ncc3ccccc23)cc1 | -27.8 | -50.1* | 8.9%
Cc1ccc(Nc2cc(C)nc(-n3nc(C)cc3C)n2)cc1 | -9.7 | · | ·
Cc1onc(-c2ccccc2Cl)c1C(=O)N[C@@H]1C(=O)N2[C@@H]1SC(C)(C)[C@@H]2C(=O)O | 1.9 | 10.1 | ·
Cc1ccsc1/C=C/c1ccc2cccc(O)c2n1 | -79.5 | ? | -60.3%
COc1cc(OC)c(CN2CCN(c3ccc(F)cc3)CC2)cc1Br | -12.0 | -74.0* | 23.0%
CC(C)Sc1nc(-c2ccccc2)cc(=O)[nH]1 | -0.1 | -11.7 | 22.2%
Cc1cc(C)c(C#N)c(N2CCN(Cc3ccccc3)CC2)n1 | -59.8 | -92.8* | 36.0%
Cc1c(C(=O)N2CCCCC2)oc2ccccc12 | -13.5 | 1.3 | 24.4%
COc1ccccc1OCC(=O)NNC(=O)CCCC(=O)NNC(=O)COc1ccccc1OC | 0.5 | 0.0 | 41.9%
COc1cccc(N2C(=O)/C(=C\c3cccs3)NC2=S)c1 | 0.4 | -5.5 | -13.2%
C[C@H](CO)N1C[C@H](C)[C@H](CN(C)Cc2cccc(O)c2)OCc2ccccc2-c2c(n(C)c3ccccc23)C1=O | 45.4* | 24.1 | -5.3%
O=C(NS(=O)(=O)Nc1ccc(Cl)cc1)c1c[nH]c2ccccc12 | 4.6 | 10.0 | 4.1%
COc1ccc(-c2cc(C(=O)NCCc3ccccc3)c3c(-c4ccccc4)[nH]nc3n2)cc1OC | 4.0 | · | ·
C=CCOc1ccccc1CN1CCSCC1 | -5.1 | -1.4 | -9.4%[7.66 µM]
Cc1cc2nc(-c3ccncc3)cc(C(F)(F)F)n2n1 | 0.6 | 0.2 | 0.0%
FC(F)(F)c1ccccc1Cc1c(C2CCCCC2)nc2c3ccccc3ccn12 | -14.3 | -13.3 | ·
CCC(C)N1CCN(C(=O)c2cccs2)CC1 (centres undefined) | -17.0 | -65.1* | 12.0%
CC(C)(C)CC(C)(C)N=C1Nc2ccccc2NC12C[C@H]1CCC(=O)N3CC[C@@H](C2)[C@@H]13 (some centres undefined) | -17.8 | 10.3 | -7.8%
Cc1cc(Br)cn2c(Cc3ccsc3)c(-c3cccc(Br)c3)nc12 | 5.3 | 22.9 | ·
CN(CC(=O)Nc1ccc(Cl)cc1)C(=O)c1cccc(S(=O)(=O)N2CCN(Cc3ccccc3)CC2)c1 | 1.9 | -5.0 | -20.0%
CCC(C(=O)N1CCN(C(=O)c2ccco2)CC1)n1sc2ccccc2c1=O (centres undefined) | -5.1 | 9.6 | -20.0%
SMILES | DRD3 agonist | DRD3 antagonist | Integrin act MD
CCC(C)c1ccccc1OCCCNC1CCCC1 (centres undefined) | -3.1 | -82.0* | -62.0%
COc1ccc(-c2nc3c4ccccc4ccn3c2Cc2ccccc2C(F)(F)F)cc1OC | -3.1 | 4.3 | ·
CCc1nc2ccc(C(=O)Nc3cc(-c4ccccc4)ccc3OC)cn2c1N(CCN(C)C)CC1CC1 | -18.9 | -69.0* | ·
Cc1ccc(Nc2n[nH]c(=S)s2)cc1 | -6.9 | -51.1* | 12.2%
CC(C)(C)C(=O)Nc1nnc([C@H]2C[C@H](O)[C@@H](CO)O2)s1 | 7.5 | 15.8 | ·
C=CCN1CCN(C(=O)c2cc3c(s2)CCC(CC)C3)CC1 (centres undefined) | -31.7 | -91.0* | 39.4%
COCCn1c(=O)[nH]c2cc(C(=O)NCCCN3CCN(c4ccc(F)cc4)CC3)ccc2c1=O | -8.0 | ? | -19.2%
CCc1nc2ccc(C(=O)NCCN3CCOCC3)cn2c1N(CCC(C)C)CCN(C)C | -7.4 | 21.0 | ·
O=C1CC(c2ccccc2)CC(O)=C1C=Nc1ccc(Cl)cc1 (centres undefined) | -5.0 | ? | 3.1%
Cc1ccc(N2C(=O)CC(N3CCN(c4ccc(F)cc4)CC3)C2=O)c(C)c1 (centres undefined) | 2.9 | -1.6 | 13.1%
CCN(CC)c1ccc(N=Nc2nn(C)c(C)c2[N+](=O)[O-])cc1 | -13.6 | -58.6* | -29.7%

High-throughput results: PubChem, National Center for Advancing Translational Sciences (NCATS)
